Measured values: PubChem BioAssay AID686970 (National Center for Advancing Translational Sciences (NCATS), 2013)
The whole screen tested about 360,000 compounds, of which about 6,000 (1.7%) were called active. Another 8% or so got no clear call; they are omitted. This excerpt belongs to a sample that is enriched for actives. A number with no mark means an inactive call. The call rests on the fitted dose curve; in most records, active means well fitted cell-killing curve with a large enough effect; inconclusive means small, poorly fitted or top-dose-only effect, or effect the other way; inactive means flat fitted curve, though single readings scatter.

Assay: qHTS for induction of synthetic lethality in tumor cells producing 2HG: qHTS for the HT-1080-NT fibrosarcoma cell line;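 further: NT is the 2HG producing partner of a matched IDH1 knockdown line; nearly all actives have a fitted effect of over 55% in size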;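 on activity, negative = less viability: 0% = DMSO-treated cells and -100% = media-only wells without cells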
Settings: HT-1080-NT fibrosarcoma viability, CellTiter-Glo ATP luminescence, 48 h; series mostly up to 46.1 µM; activity, negative = less viability: at the top concentration
Outline: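 HT-1080-NT; 750 cells/well; 5% FBS RPMI; 48 h compound, 37 degrees C; CellTiter-Glo luminescence; curve fitting and curve-class assignment.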
Potency means the concentration at half of the fitted maximal effect.

Compound	activity, negative = less viability [%]	Potency
COC(=O)c1ccc(NCc2cc(O)ccc2O)cc1	–	16.4 µM (active)
COc1ccc2c(c1)c(=Cc1ccc(N(C)C)cc1)c1cc(-c3ccccc3)[n+](C)n12	–	13 µM (active)
CCOC(=O)C1=C(C)c2ccccc2OC1(C)C(=O)OCC (centres undefined)	7.06	–
CCCNC(=O)C1(C)CCCN(Cc2cccc(C(F)(F)F)c2)C1 (centres undefined)	6.04	–
Cc1ccc(C(=O)N/C(=C/c2ccc(-c3cccc([N+](=O)[O-])c3)o2)C(=O)NCCCN(C)C)cc1	–	14.6 µM (active)
Cc1cccc(C)c1NC(=O)CN(C)C(=O)CCC(=O)c1ccccc1	15.1	–
COC(=O)CSC1=C(C#N)C(c2ccccc2OC)C(C(=O)OC)C(=O)N1 (centres undefined)	10.5	–
Cc1ccc2sc(N(CCN(C)C)C(=O)/C=C/c3cccs3)nc2c1C	2.03	–
Cc1ccc(F)c(S(=O)(=O)NC(=O)C2(C)CCN2C(=O)CCc2cccs2)c1 (centres undefined)	18.9	–
O=C(CN1CCN(Cc2ccccc2)CC1)Nc1ccc(F)c(F)c1	-3.12	–
O=C(O)C1=C(C(=O)O)C2CCC1C2	-0.299	–
COc1cccc(-c2cc3nc(NCCOc4ccccc4Cl)n(C)c(=O)c3s2)c1	3.07	–
O=C(Nc1ccc(OC(F)(F)F)cc1)c1ccc2c(c1)no[n+]2[O-]	–	18.4 µM (active)
C=CCNc1cnn(-c2ccc(C)cc2)c(=O)c1Cl	14.9	–
COc1ccc(CC(NC(C)=O)C(=O)NC2CCN(C(=O)c3ccc(OC)c(OC)c3)CC2)cc1OC (centres undefined)	8.35	–
COc1cccc(NC(=O)COC(=O)CCOc2ccccc2OC)c1	-0.605	–
CS(=O)(=O)Nc1cccc(C2=NN(C(=O)c3cccc(F)c3)C(c3cccs3)C2)c1 (centres undefined)	-17.5	–
CCN1CCN(CCNC(=O)c2ccc3c(c2)NC(=O)/C(=C\c2cccc(Cl)c2)S3)CC1	-6.54	–
C[C@H](O)[C@@H]1C(=O)N2CCc3c([nH]c4ccccc34)[C@@H]2C[C@@H]1N(C)C(=O)Nc1ccc(F)cc1	-4.19	–
COC(=O)[C@]12CCCCC=C1N(Cc1ccc(Cl)cc1Cl)C(=O)[C@H](CC(=O)NCc1cccc3ccccc13)C2	-25.6	–
CCCCC(O)C1=C[N+](=O)CC=C1 (centres undefined)	16	–
CN(C)CCNC(=O)/C(=C/c1cccc([N+](=O)[O-])c1)NC(=O)c1ccccc1	4.98	–

Compound	activity, negative = less viability [%]	Potency
COCCCNC(=O)c1ccc(-c2c(C)noc2C)c2ccoc12	4.24	–
COC(=O)Cn1c2ccc(C)cc2c2nc(C)sc21	11	–
COc1ccc(NC(=O)C2Cc3c(-c4ccc5c(c4)OCO5)ccnc3O2)cn1 (centres undefined)	–	5.8 µM (active)
COc1ccc(CC(=O)Nc2sc(Cc3ccccc3)c(C)c2C(N)=O)cc1	-16.4	–
COc1ccccc1NC(=O)/C=C/C(N)=O	–	8.91 µM (active)
COCCNc1ncnc2c1ncn2[C@H]1CN(CCN2CCOCC2)C[C@@H](CO)O1	22.6	–
CCOc1cc(C=NNC(=O)CCCC(=O)NN=Cc2ccc(O)c(OCC)c2)ccc1O	13	–
COc1ccc(C(C(=O)NC2CCCCC2)N(C(=O)CCl)c2ccccc2Cl)cc1 (centres undefined)	–	18.4 µM (active)
Cc1cc(=O)c2ccc(NC(=O)c3ccccc3)cc2[nH]1	27.7	–
O=C(COc1ccc(S(=O)(=O)Nc2cccc(C(F)(F)F)c2)cc1)N1CCOCC1	-3.05	–
COc1ccc(CC(N)c2csc(NC(=O)Cc3ccccc3)n2)cc1 (centres undefined)	–	23.1 µM (active)
CC1=C(C(=O)N(C(C)C)C(C)C)CC(CC(=O)NCC2CCCCC2)C(=O)N1Cc1ccccc1 (centres undefined)	1.17	–
O=C(NC1CCCCCC1)c1cccnc1Sc1ccc(Cl)cc1	-21.3	–
COc1ccc(OC)c(NC(=O)C2CCCN2S(=O)(=O)c2ccc3c(c2)CC(C)N3C(C)=O)c1 (centres undefined)	1.98	–
CNc1cnc(-c2cc(OC)c(OC)c(OC)c2)cn1	-2.35	–
COc1ccc(CNC(=O)[C@H](Cc2c[nH]c3ccccc23)NC(C)=O)cc1OC	12.4	–
Cc1cccc(C)c1-n1nnnc1C1(C)CCC(=O)N1CCOc1ccccc1 (centres undefined)	2.56	–
CCOc1cc(-c2cc(-c3ccc(NC(C)=O)cc3)nc(N)c2C#N)ccc1O	-16.4	–
CCCCc1c(-c2ccc(Br)cc2)ncn1CCc1ccccc1OC	–	9.2 µM (active)
O=C(Nc1ccc(Cl)cc1)C1Cc2c(-c3ccc4c(c3)OCO4)ccnc2O1 (centres undefined)	-26.5	–
CN1CCN(C2Cc3ccc(Cl)cc3Sc3ccc(F)cc32)CC1 (centres undefined)	–	14.6 µM (active)
CC(=O)c1cc(CN2CCC(C(=O)Nc3cccc(-c4cscn4)c3)CC2)cs1	-13.4	–

Compound	activity, negative = less viability [%]	Potency
COc1cccc(CNC(=O)c2n[nH]c3ccccc23)c1	-22	–
Cn1c(CC(=O)NNC(=O)c2ccccc2F)nc2ccccc21	0.555	–
CCCCc1ccc(S(=O)(=O)NC(=O)C2(C)CCN2C(=O)c2c(C)noc2C)cc1 (centres undefined)	0.469	–
CC(C)(C)CC(=O)Nc1nnc(SCC(=O)NCc2cccs2)s1	-2.03	–
CCc1nc2c(OCCOc3ccccc3)cccn2c1N(C)C(=O)c1ccccc1F	-7.46	–
CCc1nc2ccc(C(=O)N3CCN(S(=O)(=O)CC)CC3)cn2c1N(C=O)CCC(C)C	11.2	–
COCCCn1c(=O)/c(=C/c2ccccc2OC(C)C)s/c1=C(\C#N)C(=O)Nc1ccc(C(=O)O)cc1	-16	–
CCOc1ccccc1NC(=O)Cn1nnc(C(=O)NCc2cccs2)c1N	–	0.461 µM (active)
CCN(C(=O)Nc1cccc2ccccc12)c1ccccc1	-0.44	–
CN(C)c1ccc(Nc2c3c4c(cccc4n(C)c2=O)C(=O)c2ccccc2-3)cc1	–	5.8 µM (active)
COc1ccc(CCNC(=O)/C(C#N)=C2\N=C(NC(=O)c3cccs3)c3ccccc32)cc1	2.15	–
CC(C)C1Cc2[nH][nH]c(=O)c2C(c2ccc(Cl)cc2)O1 (centres undefined)	13.4	–
Cc1ccnc(NC(=O)c2ccoc2C)c1	-27.2	–
C=C(C)COc1ccc(-c2n[nH]c(C)c2-c2ccccc2)c(O)c1	–	20.6 µM (active)
O=C(COc1ccc(S(=O)(=O)N2CCCC2)cc1[N+](=O)[O-])N1CCCCC1	3.38	–
CCOC(=O)c1[nH]ncc1CN1CCCC(C(=O)c2ccc(OC)cc2C)C1 (centres undefined)	2.6	–
Clc1ccc(-c2cccc3nccn23)cc1	36.5	–
Cc1ccc(NC(=O)Cn2sc3ccccc3c2=O)cc1	-4	–
Cc1cc(=O)oc2cc(OCC3CC(c4ccccc4Cl)=NO3)ccc12 (centres undefined)	–	0.708 µM (active)
COCCCN1C(=O)C(CC(=O)NCc2cccs2)CC(C(=O)N2CCOCC2)=C1C (centres undefined)	13.1	–
